Laboratory results: PubChem BioAssay (EPA / NIEHS)
Activity calls are given as the source filed them. Rule for the calls: active = hit-call score of the fitted dose curve at least 0.9, where 1 is the maximum; inactive = score below 0.9.

Legend:
[1] = read-out: Thrombomodulin, THBD (gene 7056); assay: BSK_CASM3C_Thrombomodulin: BioMAP Diversity Plus: CASM3C Assay for Thrombomodulin Biomarker Activity (AID 2283051); conditions: primary human coronary artery smooth muscle cells; actives raise or lower the signal;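 note: thrombomodulin protein level measured by ELISA 24 h after dosing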
[2] = read-out: Tissue Factor, F3 (gene 2152); assay: BSK_CASM3C_TissueFactor: BioMAP Diversity Plus: CASM3C Assay for Tissue Factor Biomarker Activity (AID 2283052); conditions: primary human coronary artery smooth muscle cells; actives raise or lower the signal;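 note: cell surface tissue factor protein level read by ELISA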
[3] = read-out: Interferon-gamma inducible Protein 10 (IP10), CXCL10 (gene 3627); assay: BSK_hDFCGF_IP10: BioMAP Diversity Plus: hDFCGF Assay for Interferon-gamma inducible Protein 10 (IP10) Biomarker Activity (AID 2283053); conditions: primary human foreskin fibroblasts; actives raise or lower the signal
Method in brief: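 Primary foreskin fibroblasts, human; 24 h compound exposure; IP-10 by ELISA; bidirectional fit vs DMSO.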

[4] = read-out: Urokinase-type plasminogen activator receptor (uPAR), PLAUR (gene 5329); assay: BSK_CASM3C_uPAR: BioMAP Diversity Plus: CASM3C Assay for Urokinase-type plasminogen activator receptor (uPAR) Biomarker Activity (AID 2283054); conditions: primary human coronary artery smooth muscle cells; actives raise or lower the signal;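 note: cell-surface uPAR protein level quantified by ELISA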
[5] = read-out: Vascular cell adhesion molecule 1 (VCAM1), VCAM1 (gene 7412); assay: BSK_CASM3C_VCAM1: BioMAP Diversity Plus: CASM3C Assay for Vascular cell adhesion molecule 1 (VCAM1) Biomarker Activity (AID 2283055); conditions: primary human coronary artery smooth muscle cells; actives raise or lower the signal;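 note: VCAM-1 protein level quantified by ELISA on the cells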
[6] = read-out: Collagen III, COL3A1 (gene 1281); assay: BSK_hDFCGF_CollagenIII: BioMAP Diversity Plus: hDFCGF Assay for Collagen III Biomarker Activity (AID 2283056); conditions: primary human foreskin fibroblasts; actives raise or lower the signal
Method in brief: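 Human foreskin primary fibroblasts were exposed to test chemicals for 24 h, after which collagen III was quantified by ELISA. Activity was fitted bidirectionally against DMSO as negative control and baseline.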

[7] = read-out: Epidermal growth factor receptor (EGFR), EGFR (gene 1956); assay: BSK_hDFCGF_EGFR: BioMAP Diversity Plus: hDFCGF Assay for Epidermal growth factor receptor (EGFR) Biomarker Activity (AID 2283057); conditions: primary human foreskin fibroblasts; actives raise or lower the signal
Method in brief: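 hDFCGF system, primary human foreskin fibroblasts; compound 24 h; EGFR measured by ELISA; DMSO = negative control/baseline; bidirectional fitting.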

[8] = read-out: Interleukin-8 (IL8), CXCL8 (gene 3576); assay: BSK_hDFCGF_IL8: BioMAP Diversity Plus: hDFCGF Assay for Interleukin-8 (IL8) Biomarker Activity (AID 2283058); conditions: primary human foreskin fibroblasts; actives raise or lower the signal
Method in brief: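 hDFCGF human dermal fibroblasts; 24 h chemical exposure; IL-8 by ELISA; bidirectional curve fit vs DMSO baseline; gain or loss of signal scored.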

[9] = BSK_hDFCGF_Proliferation: Cell Proliferation Assessment in the BioMAP Diversity Plus: hDFCGF Assay (AID 2283059); conditions: primary human foreskin fibroblasts;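 note: curves fitted for both rise and fall of signal versus DMSO baseline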
Method in brief: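 This proliferation readout used SRB total-protein staining of human foreskin fibroblasts […], normalized to DMSO with bidirectional curve fitting.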

[10] = read-out: Macrophage colony-stimulating factor (MCSF), CSF1 (gene 1435); assay: BSK_hDFCGF_MCSF: BioMAP Diversity Plus: hDFCGF Assay for Macrophage colony-stimulating factor (MCSF) Biomarker Activity (AID 2283060); conditions: primary human foreskin fibroblasts; actives raise or lower the signal
Method in brief: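 Human foreskin primary fibroblasts were treated with test chemical for 24 h, and M-CSF was then measured by ELISA. Data were fitted bidirectionally against DMSO as the negative control and activity baseline.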

[11] = BSK_hDFCGF_SRB: Viability Assessment in the BioMAP Diversity Plus: hDFCGF Assay (AID 2283061); conditions: primary human foreskin fibroblasts;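 note: cells exposed to compound for 24 h before the read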
Method in brief: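 Human foreskin primary fibroblasts were treated with compound and assessed 24 h after dosing. Total protein was measured by sulforhodamine B staining (0.1% SRB after 10% TCA fixation, 560 nm read) as a cytotoxicity marker, with bidirectional fitting against DMSO baseline.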

[12] = read-out: TIMP metallopeptidase inhibitor 1 (TIMP1), TIMP1 (gene 7076); assay: BSK_hDFCGF_TIMP1: BioMAP Diversity Plus: hDFCGF Assay for TIMP metallopeptidase inhibitor 1 (TIMP1) Biomarker Activity (AID 2283062); conditions: primary human foreskin fibroblasts; actives raise or lower the signal
Method in brief: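 Primary human foreskin fibroblasts in the hDFCGF system were dosed with compound for 24 h, then TIMP-1 was measured by ELISA. Activity was fitted bidirectionally relative to DMSO control; parallel SRB staining assessed cytotoxicity.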

[13] = read-out: Monokine induced gamma interferon (MIG), CXCL9 (gene 4283); assay: BSK_hDFCGF_MIG: BioMAP Diversity Plus: hDFCGF Assay for Monokine induced gamma interferon (MIG) Biomarker Activity (AID 2283063); conditions: primary human foreskin fibroblasts; actives raise or lower the signal
Method in brief: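 ELISA read-out of MIG from primary human dermal fibroblasts 24 h post-dosing. Gain or loss of signal fitted bidirectionally, DMSO as baseline.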

[14] = read-out: Matrix Metallopeptidase 1 (MMP1), MMP1 (gene 4312); assay: BSK_hDFCGF_MMP1: BioMAP Diversity Plus: hDFCGF Assay for Matrix Metallopeptidase 1 (MMP1) Biomarker Activity (AID 2283064); conditions: primary human foreskin fibroblasts; actives raise or lower the signal
Method in brief: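 Primary human foreskin fibroblasts exposed to chemicals for 24 h; MMP1 measured by ELISA. Cytotoxicity tracked by SRB staining in parallel cultures; bidirectional fit relative to DMSO.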

[15] = read-out: Plasminogen activator inhibitor-1 (PAI1), SERPINE1 (gene 5054); assay: BSK_hDFCGF_PAI1: BioMAP Diversity Plus: hDFCGF Assay for Plasminogen activator inhibitor-1 (PAI1) Biomarker Activity (AID 2283066); conditions: primary human foreskin fibroblasts; actives raise or lower the signal
Method in brief: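 Primary dermal fibroblasts (human foreskin), hDFCGF system; compound 24 h; PAI-1 by ELISA; bidirectional fit vs DMSO control.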

[16] = read-out: Intercellular Adhesion Molecule 1 (ICAM1), ICAM1 (gene 3383); assay: BSK_KF3CT_ICAM1: BioMAP Diversity Plus: KF3CT Assay for Intercellular Adhesion Molecule 1 (ICAM1) Biomarker Activity (AID 2283067); conditions: primary human keratinocytes with fibroblasts; actives raise or lower the signal
Method in brief: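 Human keratinocyte plus foreskin fibroblast primary co-culture was exposed to chemical for 24 h. ICAM-1 was then quantified by ELISA, and the data were fit bidirectionally against DMSO as the negative control and baseline.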

[17] = read-out: Interferon-gamma inducible Protein 10 (IP10), CXCL10 (gene 3627); assay: BSK_KF3CT_IP10: BioMAP Diversity Plus: KF3CT Assay for Interferon-gamma inducible Protein 10 (IP10) Biomarker Activity (AID 2283068); conditions: primary human keratinocytes with fibroblasts; actives raise or lower the signal
Method in brief: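 Signal is secreted/surface IP-10 by ELISA in a human primary skin co-culture of keratinocytes and foreskin fibroblasts, taken 24 h post-dosing; DMSO served as negative control.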

[18] = BSK_KF3CT_SRB: Viability Assessment in the BioMAP Diversity Plus: KF3CT Assay (AID 2283069); conditions: primary human keratinocytes with fibroblasts;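 note: fitted for both signal gain and loss against DMSO baseline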
Method in brief: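 Human keratinocyte and foreskin fibroblast co-culture exposed to chemical for 24 h. Total protein measured in parallel cultures by 0.1% sulforhodamine B staining after 10% TCA fixation, read at 560 nm; bidirectional fit relative to DMSO.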

[19] = read-out: Interleukin-1 alpha (IL1a), IL1A (gene 3552); assay: BSK_KF3CT_IL1a: BioMAP Diversity Plus: KF3CT Assay for Interleukin-1 alpha (IL1a) Biomarker Activity (AID 2283070); conditions: primary human keratinocytes with fibroblasts; actives raise or lower the signal
Method in brief: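 Primary human keratinocyte plus foreskin fibroblast co-culture, dosed and measured at 24 h in 96-well plates. IL-1a level quantified by ELISA; bidirectional fit relative to DMSO.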

Measured: AC50

c1ccc(Sc2ccccc2)cc1
inactive: [1] | [4] | [7] | [8] | [13] | [16] | [17]
active: [2] 20 µM | [3] 29.3 µM | [5] 20 µM | [6] 29.9 µM | [9] 29.6 µM | [10] 28.1 µM | [11] 39 µM | [12] 25.5 µM | [14] 30.2 µM | [15] 20 µM | [18] 35.5 µM | [19] 30.8 µM

CCn1cc(C(=O)O)c(=O)c2ccc(C)nc21
inactive: all assays above

O=C1OC2(c3ccc(O)cc3Oc3cc(O)ccc32)c2ccccc21
active: [9] 20 µM
inactive: all other assays above

C#C[C@]1(O)CC[C@H]2[C@@H]3CCc4cc(O)ccc4[C@H]3CC[C@@]21C
active: [9] 7.35 µM
inactive: all other assays above

CCCCOCCOCCO
inactive: all assays above

O=C(c1ccc(OCCN2CCCCC2)cc1)c1c(-c2ccc(O)cc2)sc2cc(O)ccc12
active: [3] 32.2 µM | [4] 33.4 µM | [6] 14.8 µM | [7] 9.63 µM | [8] 33.7 µM | [9] 7.34 µM | [11] 24.4 µM | [12] 35.8 µM | [13] 32.1 µM | [14] 31.7 µM | [15] 15.6 µM | [16] 38 µM | [17] 21 µM | [18] 29.2 µM | [19] 21.8 µM
inactive: [1] | [2] | [5]

CCOC(=O)C=Cc1ccccc1
active: [2] 0.0239 µM
inactive: all other assays above

CCCCCCCC1CCCC1=O (stereo unspecified)
active: [2] 31.8 µM | [4] 29.5 µM | [5] 30.9 µM | [9] 33.3 µM | [16] 30.6 µM | [18] 35.1 µM
inactive: all other assays above

CC(=O)c1ccc(C)cc1
inactive: all assays above

O=S1(=O)CC(Cl)(Cl)C(Cl)(Cl)C1
active: [1] 7.52 µM | [2] 2.07 µM | [3] 0.961 µM | [4] 1.05 µM | [5] 0.93 µM | [6] 1.35 µM | [9] 0.016 µM | [10] 0.71 µM | [11] 0.845 µM | [12] 0.839 µM | [13] 0.794 µM | [14] 0.865 µM | [15] 0.865 µM | [16] 1.4 µM | [17] 2.65 µM | [18] 1.36 µM | [19] 1.52 µM
inactive: [7] | [8]

NC(=O)c1c(Cl)cccc1Cl
inactive: all assays above

C[C@]12CC[C@@H]3c4ccc(O)cc4CC[C@H]3[C@@H]1CC[C@@H]2O
active: [6] 20 µM | [9] 22.8 µM
inactive: all other assays above

CC(=O)OCC=C(C)CCC=C(C)CCC=C(C)C
active: [2] 2.51 µM | [6] 4.49 µM | [9] 17.4 µM | [10] 25.9 µM | [12] 26.3 µM | [15] 25.8 µM
inactive: all other assays above

CCCCN(CCO)CCO
inactive: all assays above

OCCN1CCOCC1
active: [2] 2.22 µM
inactive: all other assays above

COc1ccccc1NC(=O)CC(C)=O
inactive: all assays above

C=C(C)C(=O)OCCC(F)(F)C(F)(F)C(F)(F)C(F)(F)C(F)(F)C(F)(F)C(F)(F)C(F)(F)F
inactive: all assays above

CC(C)Cc1ccc(C(C)C(=O)O)cc1 (stereo unspecified)
active: [1] 6.11 µM | [6] 3.33 µM
inactive: all other assays above

C=C1CC/C=C(\C)CC[C@@H]2[C@@H]1CC2(C)C
inactive: [1] | [2] | [4] | [7]
active: [3] 30.1 µM | [5] 29 µM | [6] 13.5 µM | [8] 33.9 µM | [9] 6.82 µM | [10] 24.5 µM | [11] 27.7 µM | [12] 27.5 µM | [13] 33.9 µM | [14] 29.7 µM | [15] 31.2 µM | [16] 30.3 µM | [17] 25.2 µM | [18] 28.1 µM | [19] 29.6 µM

c1ccc2c(c1)-c1ccc3ccc4cccc5cc-2c1c3c45
active: [10] 0.0865 µM
inactive: all other assays above

O=S(=O)(O)C(F)(F)C(F)(F)OC(F)(F)C(F)(F)F
inactive: all assays above

COC(=O)c1ccc(C(=O)OC)cc1
not listed: [2]
inactive: all other assays above
